# Screening data: PubChem BioAssay, National Center for Advancing Translational Sciences (NCATS)
# Shown is part of a subset that was picked to be rich in hits.
# TDP1 cell noCPT = qHTS for Inhibitors of human tyrosyl-DNA phosphodiesterase 1 (TDP1): qHTS in cells in absence of CPT | actives 15% (n = 420,000) | Potency, µM (doses to about 46.2 µM), without a hit: at the top dose activity change, negative = growth inhibition, most hits filed as inhibitors | DT40 Tdp1-/- hTDP1 cells, no CPT, ATP luminescence, 48 h; further: potency means the concentration at half of the fitted maximal effect; nearly all actives have a fitted effect of over 55% in size
#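 DT40 Tdp1-/-;hTDP1 cells, no CPT (DMSO vehicle only), 400 cells/well; compounds pin-transferred; ≥48 hr, 37 °C; CellTiter-Glo 30 min RT dark, luminescence read.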
# HT1080 IDH1KD tx = qHTS for induction of synthetic lethality in tumor cells producing 2HG: qHTS for the HT-1080-IDH1KD cell line; HT-1080 IDH1 knockdown viability, ATP luminescence, 48 h; Potency, µM (top dose mostly 46.1 µM), for inactives: top-dose activity, negative = toxicity, usual class: cytotoxic; actives 2% (n = 360,000);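 further: potency means the concentration at half of the fitted maximal effect; 0% = DMSO wells and -100% = cell-free medium wells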
#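 Viability of IDH1-knockdown HT-1080 fibrosarcoma cells was assessed by CellTiter-Glo after 48 h at 37 °C with titrated compound; concentration-effect curves were classified by fit quality and response size.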
# DT40 TDP1 CPT = qHTS for Inhibitors of human tyrosyl-DNA phosphodiesterase 1 (TDP1): qHTS in cells in presence of CPT. actives 12% (n = 420,000). Potency, µM (titrated, usually from 46.2 µM), for inactives: top-dose activity change, negative = growth inhibition, usual class: inhibitors. chicken DT40 Tdp1-/-;hTDP1 cells + 20 nM CPT, ATP luminescence, 48 h; further: potency means the concentration at half of the fitted maximal effect; nearly all actives have a fitted effect of over 55% in size
#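 Chicken DT40 Tdp1-/- cells complemented with human TDP1, 400 cells/well, exposed to compounds plus 20 nM camptothecin for at least 48 h at 37 C; viability read as ATP content by CellTiter-Glo luminescence.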
# HT1080-NT tox = qHTS for induction of synthetic lethality in tumor cells producing 2HG: qHTS for the HT-1080-NT fibrosarcoma cell line | actives 1.6% (n = 360,000) | Potency, µM (top dose mostly 46.1 µM), without a hit: at the top dose activity, negative = less viability, hits mostly cytotoxic | AID 686970, 2013 | HT-1080-NT fibrosarcoma viability, CellTiter-Glo ATP luminescence, 48 h;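 further: NT is the 2HG producing partner of a matched IDH1 knockdown line; potency means the concentration at half of the fitted maximal effect; 0% = DMSO-treated cells and -100% = media-only wells without cells; nearly all actives have a fitted effect of over 55% in size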
#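 Toxicity toward the 2HG-producing NT line was scored as %Activity, normalised to DMSO and no-cell wells, from CellTiter-Glo luminescence after 48 hours' treatment.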
# IL-1B inflam inh = qHTS for Inhibitors of Inflammasome Signaling: IL-1-beta AlphaLISA Primary Screen. THP-1 LPS/ATP IL-1B secretion, AlphaLISA, 16 h; active compounds read low. AID 743279, 2014. actives 4.7% (n = 360,000). activity change, % at 57.5 µM; in the data active means activity change below about -50%; inconclusive means mostly about -30% to -49%
#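 THP-1 cells pretreated 1 hr with compounds (up to 57.5 uM final), then stimulated with LPS (250 ng/mL final) plus ATP (1.25 mM final); secreted IL-1B measured by AlphaLISA after 16 hr, decreased signal indicating inhibition.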
# ALOX12 inh = Primary qHTS assay for inhibitors of human arachidonate 12S-lipoxygenase (ALOX12): Round 2; AID 1671190, 2021; purified 12hLO, xylenol orange hydroperoxide absorbance; Polyunsaturated fatty acid lipoxygenase ALOX12 (Homo sapiens), P18054; Potency, µM (highest dose often 108 µM), without a hit: at the highest dose activity change, negative = inhibition, most hits filed as inhibitors; actives 1.1% (n = 580,000); further: potency means the concentration at half of the fitted maximal effect
# Target sequence (P18054 whole entry, looked up): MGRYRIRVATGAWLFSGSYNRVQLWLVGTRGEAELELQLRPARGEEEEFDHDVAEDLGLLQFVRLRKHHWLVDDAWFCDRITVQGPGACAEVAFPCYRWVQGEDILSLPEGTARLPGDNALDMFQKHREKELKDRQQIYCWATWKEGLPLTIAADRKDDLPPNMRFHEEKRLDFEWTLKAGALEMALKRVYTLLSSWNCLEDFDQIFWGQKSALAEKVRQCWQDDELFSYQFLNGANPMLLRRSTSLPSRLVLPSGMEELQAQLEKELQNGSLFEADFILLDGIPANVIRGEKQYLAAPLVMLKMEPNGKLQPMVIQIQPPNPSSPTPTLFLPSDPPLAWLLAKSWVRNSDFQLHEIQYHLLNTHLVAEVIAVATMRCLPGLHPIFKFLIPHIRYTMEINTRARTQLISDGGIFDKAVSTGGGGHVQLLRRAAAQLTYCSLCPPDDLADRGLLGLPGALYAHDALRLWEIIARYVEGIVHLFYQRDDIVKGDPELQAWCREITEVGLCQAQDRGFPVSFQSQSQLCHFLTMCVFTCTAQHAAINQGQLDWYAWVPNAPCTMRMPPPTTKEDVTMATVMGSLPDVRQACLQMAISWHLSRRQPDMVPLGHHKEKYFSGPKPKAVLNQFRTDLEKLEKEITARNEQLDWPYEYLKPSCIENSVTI
#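 Hydroperoxide product was detected by ferrous iron/xylenol orange as the 573 to 405 nm absorbance ratio. Arachidonic acid at 40 uM (final) was turned over for 30 min at room temperature by 150 nM human 12hLO, pH 7.0 Hepes buffer, after 15 min compound preincubation.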
# An asterisk follows results filed as active; i = inactive; ? = inconclusive; . = not tested or not shown; [ ] = another dose, or the depositor's remark. Unless noted, the call rests on the fitted dose curve; in most records, active means well fitted curve in the direction sought with a large enough effect; inconclusive means small, poorly fitted or top-dose-only effect, or another doubt; inactive means no such curve, though single readings can be large; an effect the other way counts as inactive or inconclusive. Unless noted, on the % scale 0 is the no-effect control and ±100 the full control effect.
SMILES,TDP1 cell noCPT,HT1080 IDH1KD tx,DT40 TDP1 CPT,HT1080-NT tox,IL-1B inflam inh,ALOX12 inh
COc1cccc(-c2nc(NCc3cccnc3)c3ccccc3n2)c1O,-21%,-25%,2%,-11%,34,-1%
CN(C)c1nc(-c2ccncc2)nc2c1CCN(C(=O)c1ccn[nH]1)C2,.,.,.,.,.,37%
C#CCOc1ccc(/C=C(/C#N)c2ccc(F)cc2)cc1OC,.,.,.,.,.,-19%
Nc1cccc2ncccc12,.,.,.,.,.,-29%
COCC(C)n1c(C)cc(C(=O)Cn2cnc3c2c(=O)n(C)c(=O)n3C)c1C (centres undefined),.,.,.,.,.,-24%
Cc1nnc(SCc2nc3ccccc3o2)n1-c1ccccc1,.,.,.,.,.,14%
CN(CC(=O)Nc1ccc(N2CCOCC2)cc1)Cc1cc(=O)n2ccsc2n1,?,7%,18µM*,-11%,45,0%
CCOc1ccc(C2c3c(oc4ccc(C)cc4c3=O)C(=O)N2c2nc(C)c(C)s2)cc1OC (centres undefined),7.3µM*,.,?,.,.,?
COc1ccc(C)c2sc(N(CCCN(C)C)C(=O)c3ccc(S(=O)(=O)N(C)C)cc3)nc12,-10%,-7%,?,-5%,?,-17%
COc1ccc(Oc2c(C)oc3cc(OCC(=O)c4ccccc4)ccc3c2=O)cc1,.,.,.,.,.,27%
Cc1ccc(CCNC(=O)C2CCCN(C(=O)c3cc4sccc4n3C)C2)cc1 (centres undefined),?,-21%,-29%,0%,-26,18%
COc1ccccc1-c1cnc(C(O)c2ccc(Cl)c(Cl)c2)[nH]1 (centres undefined),16µM*,?,?,-27%,-19,-18%
Cc1ccc(C)c(NC(=S)N=Nc2c(O)n(C)c3ccc(S(=O)(=O)N4CCOCC4)cc23)c1,2.9µM*,?,4.1µM*,-29%,7,-14%
CCn1nc(C)cc1C(=O)Sc1cccc(Br)c1,4.6µM*,21µM*,3.7µM*,13µM*,-102*,-164%
O=C(NCCCN1CCN(c2ccc(F)cc2)CC1)c1cc2c(Cl)nc3ccccc3c2s1,4.6µM*,.,7.3µM*,.,.,-3%
Cc1ccc2[nH]c(CSc3ccccc3)cc(=O)c2c1,16µM*,-7%,18µM*,-14%,10,0%
Cc1cnc(CC2CCCN(C(=O)c3ccnn3C)C2)n1C(C)C (centres undefined),.,.,.,.,.,27%
CN(CC(=O)Nc1ccc(Cl)c(C(F)(F)F)c1)C(=O)/C=C/c1ccco1,18µM*,-6%,18µM*,3%,i,?
Cc1ccccc1CS(=O)(=O)c1ccc(C(=O)N2CCOCC2)cc1[N+](=O)[O-],12µM*,1%,?,0%,-88*,16%
COC(=O)c1ccc(NC(=O)CCc2c(C)nc3c(c(C)nn3C(C)(C)C)c2C)cc1,18µM*,.,?,.,.,?
COc1ccc(OC)c(NC(=O)c2cnc(N3CCCCC3)c3ccccc23)c1,8.2µM*,.,10µM*,.,.,?
CCCCc1ccc(C(=O)Nc2ccc3nc(N(CC)CC)cc(C)c3c2)cc1,18µM*,.,?,.,.,-17%
CCn1ccc2sc(C)c(C(=O)N3CCOCC3)c2c1=O,.,.,.,.,.,15%
CCCc1ccc2oc(C(=O)NCCc3cnn(C)c3)c(C)c2c1,16µM*,0%,16µM*,0%,3,?
COc1ccc(CCN(C)Cc2c(O)ccc3cc(Br)ccc23)cc1OC,-23%,-14%,?,-15%,-94*,18µM*
SMILES,TDP1 cell noCPT,HT1080 IDH1KD tx,DT40 TDP1 CPT,HT1080-NT tox,IL-1B inflam inh,ALOX12 inh
O=C(NCCc1ccc(Cl)cc1)c1ccc(CSCc2ccccc2Cl)o1,16µM*,.,15µM*,.,.,?
CC(=O)N1c2ccc(S(=O)(=O)N3CCCC(C(=O)Nc4ccc(C)cc4)C3)cc2CC1C (centres undefined),.,.,.,.,.,20%
CC(C)OP(=O)(OC(C)C)/C(C=O)=N\Nc1ccc([N+](=O)[O-])cc1,?,16µM*,16µM*,21µM*,-90*,?
CN=C(NC)NCc1ccc(C(=O)OC)cc1,.,.,.,.,.,25µM*
CC(C)(C)c1ccc(/C=C(\c2nc3ccccc3[nH]2)S(=O)(=O)c2ccccc2)cc1,?,6.5µM*,23µM*,6.5µM*,-96*,.
CCC(C)(C(=O)NC1CCCCC1)N(Cc1cccs1)C(=O)Cc1cccs1 (centres undefined),?,0%,?,-1%,-23,-17%
CSc1ccc(CCNC(=O)CCc2c(C)nc3cc(-c4ccccc4)nn3c2C)cc1,-24%,.,-23%,.,.,-7%
CC(C)CCN(C1CCOCC1)C1CCN(C(=O)c2ccc(F)cc2)CC1,.,.,.,.,.,45%
